Inconclusive results are not listed. Calls of active or inactive are those of the source. The call rests on the fitted dose curve; in most records, active means well fitted curve in the direction sought with a large enough effect; inconclusive means small, poorly fitted or top-dose-only effect, or another doubt; inactive means no such curve, though single readings can be large; an effect the other way counts as inactive or inconclusive.
Key:
[1] = Quantitative High-Throughput drug screen in 47 multiple myeloma cell lines against the NCATS MIPE library collection: NCIH929_DSMZ cell viability assay (AID 1918978); further: nearly all actives have a fitted effect of over 35% in size
Summary of the method: (§1)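 ATP-based luminescence (CellTiter-Glo, 5 min RT incubation) quantified surviving cells following two days' treatment with MIPE 4.0 agents at 37 °C, 5% CO2.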

[2] = Quantitative High-Throughput drug screen in 47 multiple myeloma cell lines against the NCATS MIPE library collection: OCIMY1_PLB cell viability assay (AID 1918979); further: nearly all actives have a fitted effect of over 35% in size;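 on viability: 100% = DMSO-only wells and 0% = cell-free media-only wells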
Summary of the method: as §1

[3] = Quantitative High-Throughput drug screen in 47 multiple myeloma cell lines against the NCATS MIPE library collection: MM1R_ATCC cell viability assay (AID 1918981); further: nearly all actives have a fitted effect of over 35% in size
Summary of the method: as §1

[4] = Quantitative High-Throughput drug screen in 47 multiple myeloma cell lines against the NCATS MIPE library collection: L363_DSMZ cell viability assay (AID 1918984); further: nearly all actives have a fitted effect of over 40% in size
Summary of the method: as §1

[5] = Quantitative High-Throughput drug screen in 47 multiple myeloma cell lines against the NCATS MIPE library collection: OCIMY7_PLB cell viability assay (AID 1918987); conditions: OCI-MY7 myeloma viability, CellTiter-Glo ATP, 48 h; viability (% of DMSO): at 45.8 µM (top of the series); further: nearly all actives have a fitted effect of over 65% in size
Summary of the method: as §1

[6] = Quantitative High-Throughput drug screen in 47 multiple myeloma cell lines against the NCATS MIPE library collection: OPM1_PLB cell viability assay (AID 1918989); further: nearly all actives have a fitted effect of over 40% in size
Summary of the method: as §1

[7] = Quantitative High-Throughput drug screen in 47 multiple myeloma cell lines against the NCATS MIPE library collection: SKMM1_PLB cell viability assay (AID 1919863); conditions: SKMM1 myeloma viability, CellTiter-Glo ATP, 48 h; viability: hits give low values; further: nearly all actives have a fitted effect of over 35% in size
Summary of the method: as §1

[8] = Quantitative High-Throughput drug screen in 47 multiple myeloma cell lines against the NCATS MIPE library collection: U266_ATCC cell viability assay (AID 1919864); further: nearly all actives have a fitted effect of over 35% in size;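 on viability (% of DMSO control): 0% = media-only wells without cells and 100% = DMSO-only wells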
Summary of the method: as §1

[9] = Quantitative High-Throughput drug screen in 47 multiple myeloma cell lines against the NCATS MIPE library collection: XG6_PLB cell viability assay (AID 1919865); further: nearly all actives have a fitted effect of over 40% in size
Summary of the method: as §1

[10] = Quantitative High-Throughput drug screen in 47 multiple myeloma cell lines against the NCATS MIPE library collection: XG1_PLB cell viability assay (AID 1919866); further: nearly all actives have a fitted effect of over 35% in size
Summary of the method: as §1

[11] = Quantitative High-Throughput drug screen in 47 multiple myeloma cell lines against the NCATS MIPE library collection: VP6_DJ cell viability assay (AID 1919867); further: nearly all actives have a fitted effect of over 40% in size;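 on viability (% of DMSO): 100% = DMSO-only wells and 0% = wells with media alone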
Summary of the method: as §1

[12] = Quantitative High-Throughput drug screen in 47 multiple myeloma cell lines against the NCATS MIPE library collection: UTMC2_PLB cell viability assay (AID 1919868); conditions: CellTiter-Glo ATP luminescence, 48 h; viability (% of DMSO control): at 45.8 µM (top of the series); further: nearly all actives have a fitted effect of over 55% in size;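 on viability (% of DMSO control): 100% = DMSO-only wells and 0% = media-only wells without cells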
Summary of the method: as §1

[13] = Quantitative High-Throughput drug screen in 47 multiple myeloma cell lines against the NCATS MIPE library collection: PE2_PLB cell viability assay (AID 1919869); further: nearly all actives have a fitted effect of over 35% in size
Summary of the method: as §1

[14] = Quantitative High-Throughput drug screen in 47 multiple myeloma cell lines against the NCATS MIPE library collection: LP1_DSMZ cell viability assay (AID 1918982); further: nearly all actives have a fitted effect of over 35% in size
Summary of the method: as §1

[15] = Quantitative High-Throughput drug screen in 47 multiple myeloma cell lines against the NCATS MIPE library collection: OCIMY5_PLB cell viability assay (AID 1918988); further: nearly all actives have a fitted effect of over 65% in size
Summary of the method: as §1

[16] = Quantitative High-Throughput drug screen in 47 multiple myeloma cell lines against the NCATS MIPE library collection: KMS34_JCRB cell viability assay (AID 1918985); further: nearly all actives have a fitted effect of over 40% in size
Summary of the method: as §1

[17] = Quantitative High-Throughput drug screen in 47 multiple myeloma cell lines against the NCATS MIPE library collection: PCM6_Riken cell viability assay (AID 1919870); further: nearly all actives have a fitted effect of over 30% in size
Summary of the method: as §1

[18] = Quantitative High-Throughput drug screen in 47 multiple myeloma cell lines against the NCATS MIPE library collection: KMS28PE_JCRB cell viability assay (AID 1918983); further: nearly all actives have a fitted effect of over 35% in size
Summary of the method: as §1

[19] = Quantitative High-Throughput drug screen in 47 multiple myeloma cell lines against the NCATS MIPE library collection: MM1S_ATCC cell viability assay (AID 1918980); further: nearly all actives have a fitted effect of over 45% in size
Summary of the method: as §1
Potency means the concentration at half of the fitted maximal effect.

N#CC(=C(N)Sc1ccccc1N)C(C#N)=C(N)Sc1ccccc1N
active: Potency [1] 14.8 µM | Potency [3] 1.18 µM | Potency [4] 10.5 µM | Potency [5] 0.662 µM | Potency [6] 20.9 µM | Potency [7] 1.32 µM | Potency [8] 5.26 µM | Potency [9] 14.8 µM | Potency [10] 9.35 µM | Potency [11] 20.9 µM | Potency [12] 8.33 µM | Potency [13] 18.7 µM
inactive: Potency [2]

COC1CCC(N(C(=O)C2CCC(C)CC2)c2cc(C3=CCCCC3)sc2C(=O)O)CC1 (stereo unspecified)
inactive: Potency [2] | Potency [14] | Potency [8]
active: Potency [1] 23.5 µM | Potency [15] 11.8 µM | Potency [9] 23.5 µM | Potency [10] 20.9 µM | Potency [11] 14.8 µM | viability (% of DMSO control) [12] 89.9% | Potency [13] 23.5 µM

CCCCCN(C)CCC(O)(P(=O)(O)O)P(=O)(O)O
inactive: Potency [1] | Potency [2] | Potency [14] | Potency [4] | Potency [16] | Potency [5] | Potency [6] | Potency [8] | Potency [9] | Potency [10] | Potency [13] | Potency [17]

CC(C)=CC[C@@H](O)C1=CC(=O)c2c(O)ccc(O)c2C1=O
active: Potency [1] 0.264 µM | Potency [2] 1.18 µM | Potency [3] 0.264 µM | Potency [14] 3.32 µM | Potency [18] 1.05 µM | Potency [16] 1.05 µM | Potency [15] 0.469 µM | Potency [7] 1.05 µM | Potency [8] 0.469 µM | Potency [9] 0.469 µM | Potency [10] 0.418 µM | Potency [11] 0.833 µM | Potency [12] 13.2 µM | Potency [13] 0.264 µM

Nc1ncnc2c1ncn2[C@@H]1O[C@@H](CO)[C@H](O)[C@H]1O
inactive: Potency [1] | Potency [2] | Potency [19] | Potency [14] | Potency [18] | Potency [6] | Potency [9] | Potency [10] | Potency [13]

CC(C)(C)C(=O)Oc1ccc2c(c1)nc(NC(=O)c1cccc([N+](=O)[O-])c1)n2CCCO
inactive: Potency [1] | Potency [2] | Potency [9] | Potency [10] | Potency [13] | Potency [17]
active: Potency [19] 23.5 µM | Potency [15] 18.7 µM

COc1ccc(Cc2nccc3cc(OC)c(OC)cc23)cc1OC
active: Potency [2] 18.7 µM | Potency [3] 23.5 µM | Potency [18] 8.33 µM | Potency [16] 3.72 µM | Potency [5] 18.7 µM | Potency [15] 16.6 µM | Potency [6] 11.8 µM | Potency [9] 13.2 µM | Potency [10] 14.8 µM
inactive: Potency [1] | Potency [12]

CC1(C)CCC[C@@]2(C)[C@@H]1CC[C@@]1(C)OC(=O)C[C@H]21
inactive: Potency [1] | Potency [2] | Potency [14] | Potency [18] | Potency [16] | Potency [9] | Potency [10] | Potency [13] | Potency [17]
active: Potency [15] 23.5 µM | Potency [7] 8.33 µM

Cc1ccc(C(C)(O)c2nc3ccccc3s2)c(C)c1 (stereo unspecified)
inactive: Potency [1] | Potency [2] | Potency [14] | Potency [16] | viability [7] 94% | Potency [9] | Potency [10] | Potency [11] | Potency [13] | Potency [17]

Cc1ccn(-c2ccc(-c3ncco3)cc2)c(=O)c1-c1ccc2nc(N)ncc2c1
active: Potency [5] 0.935 µM | Potency [6] 3.72 µM | Potency [11] 1.66 µM | Potency [13] 4.69 µM
inactive: Potency [1] | Potency [2] | Potency [14] | viability [7] 99.5%

O=C(Nc1c(Cl)cncc1Cl)c1ccc(OC(F)F)c(OCC2CC2)c1
active: Potency [1] 23.5 µM | Potency [2] 0.0012 µM | Potency [19] 23.5 µM | Potency [10] 18.7 µM
inactive: Potency [14] | Potency [18] | Potency [4] | Potency [6] | Potency [8]

CCc1ccc(C=C2SC(=S)NC2=O)cc1
inactive: Potency [1] | Potency [2] | Potency [14] | Potency [18] | Potency [15] | Potency [6]

CC1(C)O[C@H]2C[C@@H]3[C@H]4CCC5=CC(=O)C=C[C@]5(C)[C@@]4(F)[C@@H](O)C[C@]3(C)[C@]2(C(=O)CO)O1
active: Potency [1] 26.4 µM | Potency [19] 0.0132 µM | Potency [14] 0.0132 µM | Potency [16] 0.0118 µM | Potency [17] 0.059 µM
inactive: Potency [2] | Potency [18] | Potency [6] | viability [7] 108% | Potency [8] | Potency [9] | Potency [10] | Potency [12] | Potency [13]

COc1ccc(-c2oc3c(CC=C(C)C)c(OC4O[C@H](CO)[C@@H](O)[C@H](O)[C@@H]4O)cc(O)c3c(=O)c2OC2O[C@@H](C)[C@H](O)[C@@H](O)[C@@H]2O)cc1 (stereo partly specified)
active: Potency [1] 29.6 µM | Potency [2] 23.5 µM | Potency [3] 20.9 µM | Potency [14] 20.9 µM | Potency [16] 23.5 µM | Potency [5] 13.2 µM | Potency [15] 20.9 µM | Potency [6] 26.4 µM | Potency [7] 20.9 µM | Potency [9] 23.5 µM | Potency [10] 18.7 µM | Potency [13] 23.5 µM | Potency [17] 16.6 µM

Cc1cnc(C(=O)O)c[n+]1[O-]
active: Potency [18] 23.5 µM | Potency [16] 4.18 µM
inactive: Potency [1] | Potency [2] | Potency [3] | Potency [14] | Potency [4] | Potency [8] | Potency [9] | Potency [10] | Potency [12] | Potency [13] | Potency [17]

— PubChem BioAssay (NCATS)
